High-throughput results from PubChem.
Jurkat NFkB inh: lowers PMA/ionomycin-induced NF-kB signal in Jurkat cells; 330,000 compounds, 0.53% hits; inhibition, % at 4 µM; PMA/ionomycin-induced NF-kB luciferase reporter, luminescence; in the data active = inhibition above about 50%
Shn3 inh set2: inhibitors of Schnurri-3 3'UTR reporter in osteoblasts. Clone20 osteoblast Shn3 3'UTR firefly luciferase, 24 h. inhibition, % at 12.5 µM. 360,000 compounds, 0.52% hits. AID 588674;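 active = mean inhibition of at least 75% with every replicate also reaching 75%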;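 note: 0% = median of neutral control wells and 100% = pilot-screen positive control compound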
Mdm2 MdmX PPI: inhibitors of human Mdm2/MdmX interaction | SaOS-2 split-luciferase Mdm2/MdmX complementation, luminescence | O15151+Q00987 | AID 485346 | inhibition, % at 8 µM | 330,000 compounds, 3% hits;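 active = inhibition of at least 50% at 8 µM in the primary screen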
Target sequence (O15151 whole entry, looked up): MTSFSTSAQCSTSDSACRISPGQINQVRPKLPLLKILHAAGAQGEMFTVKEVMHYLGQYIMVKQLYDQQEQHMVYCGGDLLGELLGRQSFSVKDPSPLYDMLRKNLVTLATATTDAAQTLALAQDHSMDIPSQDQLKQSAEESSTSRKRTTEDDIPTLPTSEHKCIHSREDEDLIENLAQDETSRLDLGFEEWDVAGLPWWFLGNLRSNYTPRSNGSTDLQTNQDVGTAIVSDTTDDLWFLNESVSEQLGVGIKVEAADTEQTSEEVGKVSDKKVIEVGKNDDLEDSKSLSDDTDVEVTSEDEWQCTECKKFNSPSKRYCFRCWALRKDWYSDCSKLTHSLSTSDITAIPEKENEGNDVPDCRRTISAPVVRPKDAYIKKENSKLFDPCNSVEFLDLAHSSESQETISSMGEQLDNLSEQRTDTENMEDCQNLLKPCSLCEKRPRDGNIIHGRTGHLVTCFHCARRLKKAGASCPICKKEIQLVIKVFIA
Target sequence (Q00987 whole entry, looked up): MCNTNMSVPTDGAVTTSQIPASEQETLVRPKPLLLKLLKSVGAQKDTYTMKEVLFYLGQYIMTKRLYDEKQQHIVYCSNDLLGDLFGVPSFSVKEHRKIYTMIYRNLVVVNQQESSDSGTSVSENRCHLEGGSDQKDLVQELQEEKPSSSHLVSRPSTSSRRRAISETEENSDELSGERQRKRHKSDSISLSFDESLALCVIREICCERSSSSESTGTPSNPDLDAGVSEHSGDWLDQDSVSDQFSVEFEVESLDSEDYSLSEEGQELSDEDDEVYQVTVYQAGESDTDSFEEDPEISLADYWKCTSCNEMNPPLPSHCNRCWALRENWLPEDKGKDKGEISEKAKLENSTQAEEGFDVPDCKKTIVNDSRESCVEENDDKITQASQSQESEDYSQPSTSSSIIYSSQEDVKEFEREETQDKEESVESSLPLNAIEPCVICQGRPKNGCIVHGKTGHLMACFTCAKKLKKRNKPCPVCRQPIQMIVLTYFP
Gli-Sufu block: blocks Gli-Sufu signaling in a luciferase reporter; Sufu-KO-LIGHT fibroblasts, Gli luciferase reporter luminescence; inhibition, % at 5 µM; 340,000 compounds, 0.74% hits; AID 588413;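 active = inhibition above about 55%, limit read from the data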;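 note: 0% = DMSO-treated cells and 100% = wells with medium but no cells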
697 NFkB inh: lowers PMA/ionomycin-induced NF-kB signal in 697 B cells; 697 B-cell NF-kB luciferase reporter, 16 h; inhibition, % at 4 µM; 330,000 compounds, 0.33% hits; AID 435022; in the data active = inhibition above about 35%
Mdm2 MdmX conf: human Mdm2/MdmX binding inhibition, confirmed | shares compounds with Mdm2 MdmX PPI | 10,000 compounds, 55% hits | luminescent assay | inhibition, % at 8 µM | AID 489028; in the data active = inhibition above about 40%
FLuc counter: counter-screen for Mdm2/MdmX inhibitors: full-length luciferase. shares compounds with Mdm2 MdmX PPI. SaOS-2 full-length luciferase counterscreen, luminescence. inhibition, % at 8 µM. 6,200 compounds, 77% hits. AID 504607;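 active = mean inhibition at 8 µM reaching about 37%, which flags the compound as non-specific, limit read from the data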;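 note: p53-null SaOS-2 cells with luciferase driven by a doxycycline-inducible promoter; compound on cells about two nights before reading with doxycycline added after day one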
Active calls of the source: *; . = no result shown. A selection: hits, their analogues and other compounds. The true share with any hit is near 3.8%.

SMILES | Jurkat NFkB inh | Shn3 inh set2 | Mdm2 MdmX PPI | Gli-Sufu block | 697 NFkB inh | Mdm2 MdmX conf | FLuc counter
Cc1ccc(OCCSCc2nnc(NC(=O)Nc3cccc(Cl)c3)s2)cc1 | 28 | 22 | 92* | 15 | -19 | 82* | 97*
Cc1ccc(S(=O)(=O)c2c(N)n(-c3ccccc3)c3nc4ccccc4nc23)cc1 | 4 | 10 | -12 | 0 | -4 | . | .
COc1ccc2[nH]c(C(=O)O)c(NC(=O)c3cc(OC)c(OC)c(OC)c3)c2c1 | -3 | 3 | -9 | 7 | 10 | . | .
CC1=Nn2c(nnc2-c2n[nH]c3c2CCC3)SC1 | -15 | -1 | 16 | -4 | 23 | . | .
CCOc1cc(/C=N\NC(=O)Cc2ccccc2)ccc1OCC(=O)Nc1ccc(C)c(C)c1 | 2 | 53 | 94* | 18 | 2 | 75* | 76*
C=CCN1C(=O)C(O)(CC(=O)c2ccco2)c2cc(Br)ccc21 (centres undefined) | 9 | 7 | 59* | -3 | 2 | 35 | .
Clc1ccc2nc(-c3cccc(SC4CCCCC4)c3)c(NCc3ccccc3)n2c1 | 4 | 47 | 12 | -17 | -9 | . | .
CC(C)(C)OC(=O)N1CCC(CC2CC(c3cccc(Br)c3)=NO2)(C(=O)NCC2CCCCC2)CC1 (centres undefined) | -4 | 15 | 20 | 24 | 1 | . | .
Cc1ccc(S(=O)(=O)Nc2cccc(C(=O)N3CCC(C(N)=O)CC3)c2)cc1 | 4 | 6 | -13 | 10 | 6 | . | .
COc1ccccc1-c1cc(C(F)(F)F)nc(S(=O)(=O)CCCC(=O)N2CCCCC2C)n1 (centres undefined) | -9 | 97* | 97* | -8 | -24 | 69* | 20
Cc1c(CN(C)C)c2c(n1C)C(=O)c1ccc(Br)cc1-2 | 25 | 9 | 16 | 3 | 1 | . | .
CCn1cc(C(=O)N(CCC(C)C)c2c(N)n(Cc3ccccc3)c(=O)[nH]c2=O)c(=O)c2ccc(C)nc21 | -19 | -2 | -22 | -28 | 26 | . | .
O=C(NCCC1=CCCCC1)c1coc(=O)c(Br)c1 | 19 | 42 | 84* | 16 | -69 | 39 | 22
O=C(CCc1ccccc1)N=C1SC2CS(=O)(=O)CC2N1Cc1ccccc1 (centres undefined) | 6 | -2 | 3 | -5 | -31 | . | .
CCOc1ccccc1-c1nc(-c2ccc(NC(=O)Cc3ccc(OC)cc3)cc2)no1 | -8 | 2 | 57* | -86 | -25 | 37 | .
CSCCC(=O)N1CCC(n2nccc2NC(=O)CCCc2ccccc2)CC1 | -11 | -3 | -23 | 10 | -9 | . | .
OC(CN1CCN(c2cccc(C(F)(F)F)c2)CC1)c1c[nH]c2ccccc12 (centres undefined) | 4 | 11 | 50 | 16 | 11 | 46* | 64*
COc1ccc(Cl)cc1C(=O)Nc1ccc(NC(C)=O)cc1 | -5 | -19 | 1 | 7 | 3 | . | .
COc1cc2cc(CN(CCc3cccc(C)c3)C(=S)NCCCN(C)C)c(=O)[nH]c2cc1OC | 15 | -44 | 52* | 12 | 1 | 26 | .
Cc1ccc(CNC(=O)c2ccc(N3CCC4(CC3)CC(c3ccccc3)=NO4)c(NC(=O)c3ccc(Cl)c([N+](=O)[O-])c3)c2)cc1 | 14 | -32 | 2 | -12 | 14 | . | .
N#Cc1c(N)n(Cc2ccccc2)c(=O)c2cc([N+](=O)[O-])ccc12 | -8 | -50 | 54* | -3 | -10 | 11 | .
CC(C)N(C(=O)COC(=O)c1ccccc1C(=O)c1ccc(Cl)c([N+](=O)[O-])c1)C(C)C | -7 | -2 | 82* | 4 | -11 | 23 | .
Cc1ccc(C(NC(=O)C(C)C)c2cc([N+](=O)[O-])c3cccnc3c2O)cc1 (centres undefined) | -1 | 54 | 57* | -9 | -19 | 51* | 44*
CCOC(=O)c1cc(NC(=O)c2ccccc2)c(=O)n2c1oc1ccccc12 | -9 | 15 | 56* | 5 | -1 | 7 | .
NC1=NC[C@@H](CC2CCCCC2)N1CCc1cc(C(F)(F)F)cc(C(F)(F)F)c1 | 8 | 97* | 99* | 9 | -16 | 100* | 51*
SMILES | Jurkat NFkB inh | Shn3 inh set2 | Mdm2 MdmX PPI | Gli-Sufu block | 697 NFkB inh | Mdm2 MdmX conf | FLuc counter
CCN1CCN(c2ccc(S(=O)(=O)N3CCCCC3)cc2NC(=O)/C=C/c2ccc(OC(F)F)cc2)CC1 | 7 | -3 | 82* | 20 | -15 | 52* | 69*
Cc1cc(C)cc(NC(=O)CN2CCN(CCN=CC3=C(O)CC(c4ccc(Cl)cc4)CC3=O)CC2)c1 (centres undefined) | 11 | -11 | 3 | 20 | 9 | . | .
O=P(c1ccccc1)(c1ccccc1)c1nc(-c2ccccc2)oc1NCc1ccccc1 | 4 | -24 | 60* | -2 | 18 | 5 | .
OC(c1cc(C(F)(F)F)nc2c(Cl)cc(Cl)cc12)C1CCCCN1 (centres undefined) | 3 | 4 | 68* | 19 | -45 | 42* | 48*
Cc1cc(C)cc(C(=O)OCC(=O)NCc2ccco2)c1 | -10 | 7 | 0 | 4 | -52 | . | .
CNC[C@H](Cc1cccc2ccccc12)NC[C@H](CCSC)NCC1CCC(C(C)(C)C)CC1 (some centres undefined) | 0 | . | 60* | . | 7 | 5 | .
COc1ccc(Cl)cc1-c1nc(-c2ccc(NC(=O)c3ccncc3)cc2)no1 | 3 | 14 | 6 | 6 | -24 | . | .
C=CCn1c(SCC(=O)Nc2ccccc2OC)nc2c([nH]c3ccccc32)c1=O | 8 | 31 | 38 | 6 | 4 | . | .
O=C(Nc1ccccc1C(=O)Nc1nnc(C(F)(F)F)s1)c1ccccc1Cl | 1 | 39 | 95* | 52 | -3 | 94* | 22
CCCOc1ccc2c(c1)C(=NN=C(N)N)c1cc(OCCC)ccc1-2 | 14 | 27 | 96* | -6 | -20 | 34 | .
Cc1ccc(-c2nc3ccccc3o2)cc1NC(=S)NC(=O)/C=C/c1ccco1 | -38 | -4 | 55* | -4 | -52 | 30 | .
CCOc1ccc(CCNC(=O)Cn2ncn3nc(-c4ccc(OC)cc4)cc3c2=O)cc1OCC | -19 | -11 | 59* | -11 | -12 | 11 | .
CCOC(=O)C1CCN(C(=O)c2ccc3c(=O)n4nc(Nc5ccccc5OC)sc4nc3c2)CC1 | . | 9 | . | . | . | . | .
COc1ccc(C2C3=C(CC(C)(C)CC3=O)Nc3cc4c(cc32)OCO4)cc1 (centres undefined) | -4 | 14 | 5 | 12 | 11 | . | .
O=C(Nc1cccc(Cl)c1)c1cc(N=Nc2ccc([N+](=O)[O-])cc2Cl)ccc1O | 6 | 2 | 92* | 32 | -19 | 97* | 51*
COc1cccc2cc(C(=O)Nc3cc(C)cc(C)c3)/c(=N/NS(=O)(=O)c3ccccc3)oc12 | 2 | -24 | 78* | 1 | 8 | 8 | .
CC1(C)C2CCC1(C)C(OC(=O)c1ccccc1C(=O)O)C2 (centres undefined) | -4 | 1 | 12 | 0 | -4 | . | .
COc1ccc(C(=O)NCC(c2ccccc2)c2ccccc2)cc1S(=O)(=O)N1CCOCC1 | . | 17 | . | -4 | . | . | .
